Laboratory results taken from PubChem BioAssay.
For part of these data: Entries with a potency or affinity are not part of this list. Activity calls are given as the source filed them. Unless noted, the rule behind the calls is not given here.

Key:
[1] = biological target: Cell division control protein 42 homolog (Homo sapiens) (UniProt P60953); experiment: activated mutant Cdc42 GTP-binding inhibitors, dose response, biochemical, multiplex bead flow cytometry, Bodipy-FL-GTP (AID 1333;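 active = fitted half-maximal concentration within the tested dose range, moderate curve steepness, a statistically real signal drop, and little compound fluorescence or tag-binding interference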)
[2] = biological target: Cell division control protein 42 homolog (Homo sapiens) (UniProt P60953); experiment: wildtype Cdc42 GTP-binding inhibitors, dose response, biochemical, multiplex bead flow cytometry, Bodipy-FL-GTP (AID 1334;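 active = fitted half-maximal concentration within the tested range, moderate curve steepness, significant signal drop, and little compound fluorescence or bead-linkage interference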); details: bead-based flow cytometry, Bodipy-FL-GTP binding to GST-Cdc42; at 100 µM (top of the series) unless noted
[3] = biological target: GTPase HRas (Homo sapiens) (UniProt P01112); experiment: inhibitors of GTP binding to wildtype Ras, dose response, biochemical, multiplex bead flow cytometry (AID 1335;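 active = fitted half-maximal concentration within 10 nM to 100 µM, steepness 0.5 to 2, significant signal drop, low assay interference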); details: bead-based flow cytometry, Bodipy-GTP binding to GST-Ras; at 100 µM (top of the series) unless noted
[4] = system: Ras-related protein Rab-7a (dog), GTP binding; experiment: Rab7 GTP binding inhibitors, potency, dose response, biochemical, wildtype, multiplex bead flow cytometry (AID 1336)
[5] = biological target: Ras-related C3 botulinum toxin substrate 1 (Homo sapiens) (UniProt P63000); experiment: wildtype Rac1 GTP binding inhibitors, dose response, biochemical, multiplex bead flow cytometry (AID 1340;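 active = dose curve with midpoint inside tested range, moderate steepness, plateau gap beyond fit error, low compound glow and bead-link interference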); details: GST-Rac1 beads, Bodipy-FL-GTP binding; at 100 µM (top of the series) unless noted
[6] = biological target: GTPase HRas (Homo sapiens) (UniProt P01112); experiment: activated Ras mutant GTP binding inhibitors, dose response, biochemical, multiplex bead flow cytometry (AID 1341;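 active = dose-response curve with midpoint inside the tested range, moderate steepness, significant amplitude and little compound fluorescence or bead-attachment interference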;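 note: GST-tagged constitutively activated Ras mutant immobilized on beads and multiplexed with other GTPases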)

Sequence of Cell division control protein 42 homolog (Homo sapiens) (P60953 whole entry, looked up): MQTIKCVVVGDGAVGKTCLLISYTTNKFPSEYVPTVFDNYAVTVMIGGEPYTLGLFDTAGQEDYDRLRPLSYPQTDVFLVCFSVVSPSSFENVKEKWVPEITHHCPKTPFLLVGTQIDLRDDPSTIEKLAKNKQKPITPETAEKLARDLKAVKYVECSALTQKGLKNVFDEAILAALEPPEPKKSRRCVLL
Sequence of GTPase HRas (Homo sapiens) (P01112 whole entry, looked up): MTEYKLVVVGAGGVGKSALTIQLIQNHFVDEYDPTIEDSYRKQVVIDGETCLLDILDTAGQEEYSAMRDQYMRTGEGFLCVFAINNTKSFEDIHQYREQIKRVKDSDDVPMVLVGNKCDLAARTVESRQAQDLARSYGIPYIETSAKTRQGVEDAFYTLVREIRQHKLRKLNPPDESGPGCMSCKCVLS

## O=C(COC(=O)C1(c2ccccc2F)CCCC1)Nc1ncc(C(F)(F)F)cc1Cl
[1]
  outcome: inactive
[2]
  fluorescence, percent of control (lower = inhibition): 47.6%
[3]
  GTP binding, percent of control: 60.4%
[4]
  outcome: inactive
[5]
  GTP binding signal, raw median fluorescence (lower = inhibition) (MCF (arbitrary fluorescence units)): 194
[6]
  outcome: inactive

## CCOc1ccc(-n2nc3c(=S)[nH]nc(C)c3c2C)cc1
[1]
  outcome: inactive
[2]
  fluorescence, percent of control (lower = inhibition): 53.6%
[3]
  GTP binding, percent of control: 66.6%
[4]
  outcome: inactive
[5]
  GTP binding signal, raw median fluorescence (lower = inhibition) (MCF (arbitrary fluorescence units)): 0
[6]
  outcome: inactive

## O=C(/C=C/c1ccc(N2CCC(c3ccccc3)=N2)cc1)c1ccccc1
[1]
  outcome: inactive
[2]
  fluorescence, percent of control (lower = inhibition): 344%
[3]
  GTP binding, percent of control: 394%
[4]
  outcome: inactive
[5]
  GTP binding signal, raw median fluorescence (lower = inhibition) (MCF (arbitrary fluorescence units)): 651
[6]
  outcome: inactive

## CCOC(=O)c1nc(Nc2ccc(C(=O)OC)cc2)c2ccccc2n1
[1]
  outcome: inactive
[2]
  fluorescence, percent of control (lower = inhibition): 43.9%
[3]
  GTP binding, percent of control: 115%
[4]
  outcome: inactive
[5]
  GTP binding signal, raw median fluorescence (lower = inhibition) (MCF (arbitrary fluorescence units)): 128
[6]
  outcome: inactive

## Cc1ccc(N=Nc2c(N)[nH]n3c(=O)cc(-c4ccccc4)nc23)cc1
[1]
  outcome: inactive
[2]
  fluorescence, percent of control (lower = inhibition): 64.1%
[3]
  GTP binding, percent of control: 125%
[4]
  outcome: inactive
[5]
  GTP binding signal, raw median fluorescence (lower = inhibition) (MCF (arbitrary fluorescence units)): 118
[6]
  outcome: inactive

## CCOC(=O)c1c(-c2ccc(C)cc2)csc1NC(=O)/C(C#N)=C/c1ccc(O)c(OC)c1
[1]
  outcome: inactive
[2]
  fluorescence, percent of control (lower = inhibition): 87.8%
[3]
  GTP binding, percent of control: 99.4%
[4]
  outcome: inactive
[5]
  GTP binding signal, raw median fluorescence (lower = inhibition) (MCF (arbitrary fluorescence units)): 226
[6]
  outcome: inactive

## O=C(O)CC/C(=C\c1ccc(N2CCOCC2)c([N+](=O)[O-])c1)c1nc2ccccc2s1
[1]
  outcome: inactive
[2]
  fluorescence, percent of control (lower = inhibition): 28.1%
[3]
  GTP binding, percent of control: 71.9%
[4]
  outcome: inactive
[5]
  GTP binding signal, raw median fluorescence (lower = inhibition) (MCF (arbitrary fluorescence units)): 212
[6]
  outcome: inactive

## COc1ccc(/C=N/Nc2ncnc3sc4c(c23)CCCC4)cc1O
[1]
  outcome: inactive
[2]
  fluorescence, percent of control (lower = inhibition): 30.6%
[3]
  GTP binding, percent of control: 42.8%
[4]
  outcome: inactive
[5]
  GTP binding signal, raw median fluorescence (lower = inhibition) (MCF (arbitrary fluorescence units)): 112
[6]
  outcome: inactive

## Cc1ccc(-n2c(=O)[nH]c3c(oc4ccccc43)c2=O)cc1
[1]
  outcome: inactive
[2]
  fluorescence, percent of control (lower = inhibition): 34.8%
[3]
  GTP binding, percent of control: 78.7%
[4]
  outcome: inactive
[5]
  GTP binding signal, raw median fluorescence (lower = inhibition) (MCF (arbitrary fluorescence units)): 332
[6]
  outcome: inactive

## COc1ccc(CN2C(=O)/C(=C/c3ccc(-c4ccc(Cl)c(C(=O)O)c4)o3)SC2=S)cc1
[1]
  outcome: inactive
[2]
  fluorescence, percent of control (lower = inhibition): 32.2%
[3]
  GTP binding, percent of control: 56%
[4]
  outcome: inactive
[5]
  GTP binding signal, raw median fluorescence (lower = inhibition) (MCF (arbitrary fluorescence units)): 142
[6]
  outcome: inactive

## COCCn1c(N)c(C(=O)Nc2sc3c(c2C(=O)OC)CCCC3)c2nc3ccccc3nc21
[1]
  outcome: inactive
[2]
  fluorescence, percent of control (lower = inhibition): 52%
[3]
  GTP binding, percent of control: 108%
[4]
  outcome: inactive
[5]
  GTP binding signal, raw median fluorescence (lower = inhibition) (MCF (arbitrary fluorescence units)): 120
[6]
  outcome: inactive

## CCN1C(=O)C(CC(=O)Nc2ccc(F)cc2)N(CCc2ccc(OC)cc2)C1=S (stereo not given)
[1]
  outcome: inactive
[2]
  fluorescence, percent of control (lower = inhibition): 33.8%
[3]
  GTP binding, percent of control: 78.6%
[4]
  outcome: inactive
[5]
  GTP binding signal, raw median fluorescence (lower = inhibition) (MCF (arbitrary fluorescence units)): 239
[6]
  outcome: inactive

## O=C(Nc1ccc(N2CCOCC2)c(Cl)c1)c1ncn[nH]1
[1]
  outcome: inactive
[2]
  fluorescence, percent of control (lower = inhibition): 104%
[3]
  GTP binding, percent of control: 203%
[4]
  outcome: inactive
[5]
  GTP binding signal, raw median fluorescence (lower = inhibition) (MCF (arbitrary fluorescence units)): 241
[6]
  outcome: inactive

## CCCNC(=O)Cn1c(=O)/c(=C\c2ccc(-c3ccc([N+](=O)[O-])cc3)o2)s/c1=C\C(=O)C(C)(C)C
[1]
  outcome: inactive
[2]
  fluorescence, percent of control (lower = inhibition): 115%
[3]
  GTP binding, percent of control: 126%
[4]
  outcome: inactive
[5]
  GTP binding signal, raw median fluorescence (lower = inhibition) (MCF (arbitrary fluorescence units)): 300
[6]
  outcome: inactive

## O=C(Cn1cnc2c(nnn2Cc2ccccc2F)c1=O)NCC1CCCO1 (stereo not given)
[1]
  outcome: inactive
[2]
  fluorescence, percent of control (lower = inhibition): 51.6%
[3]
  GTP binding, percent of control: 63.1%
[4]
  outcome: inactive
[5]
  GTP binding signal, raw median fluorescence (lower = inhibition) (MCF (arbitrary fluorescence units)): 208
[6]
  outcome: inactive

## Cc1cccn2c(=O)c(/C=C3\SC(=S)N(CC(C)C)C3=O)c(NCCCOC(C)C)nc12
[1]
  outcome: inactive
[2]
  fluorescence, percent of control (lower = inhibition): 58.1%
[3]
  GTP binding, percent of control: 191%
[4]
  outcome: inactive
[5]
  GTP binding signal, raw median fluorescence (lower = inhibition) (MCF (arbitrary fluorescence units)): 209
[6]
  outcome: inactive

## COc1ccc(-c2nnc(S/C(=C/c3ccc(Cl)cc3)C(=O)O)o2)cc1
[1]
  outcome: inactive
[2]
  fluorescence, percent of control (lower = inhibition): 35.8%
[3]
  GTP binding, percent of control: 81.6%
[4]
  outcome: inactive
[5]
  GTP binding signal, raw median fluorescence (lower = inhibition) (MCF (arbitrary fluorescence units)): 218
[6]
  outcome: inactive

## OC(c1ccc(OCc2ccccc2)cc1)c1nnc(-c2ccccc2)o1 (stereo not given)
[1]
  outcome: inactive
[2]
  fluorescence, percent of control (lower = inhibition): 92.3%
[3]
  GTP binding, percent of control: 177%
[4]
  outcome: inactive
[5]
  GTP binding signal, raw median fluorescence (lower = inhibition) (MCF (arbitrary fluorescence units)): 173
[6]
  outcome: inactive

## Cc1nc(NC(=O)/C=C/c2ccc(Cl)cc2Cl)sc1C(=O)N(C)C
[1]
  outcome: inactive
[2]
  fluorescence, percent of control (lower = inhibition): 45%
[3]
  GTP binding, percent of control: 61.1%
[4]
  outcome: inactive
[5]
  GTP binding signal, raw median fluorescence (lower = inhibition) (MCF (arbitrary fluorescence units)): 182
[6]
  outcome: inactive

## CCOc1cc(/C=N/NC(=O)CSc2cccc3cccnc23)ccc1O
[1]
  outcome: inactive
[2]
  fluorescence, percent of control (lower = inhibition): 35.6%
[3]
  GTP binding, percent of control: 78.2%
[4]
  outcome: inactive
[5]
  GTP binding signal, raw median fluorescence (lower = inhibition) (MCF (arbitrary fluorescence units)): 188
[6]
  outcome: inactive

## COc1cc(/C=N/NC(N)=O)cc([N+](=O)[O-])c1O
[1]
  outcome: inactive
[2]
  fluorescence, percent of control (lower = inhibition): 35.1%
[3]
  GTP binding, percent of control: 78.6%
[4]
  outcome: inactive
[5]
  GTP binding signal, raw median fluorescence (lower = inhibition) (MCF (arbitrary fluorescence units)): 175
[6]
  outcome: inactive

## Cc1cc(C)n2nc(C(=O)Nc3cccc(S(=O)(=O)N4CCCC4)c3)nc2n1
[1]
  outcome: inactive
[2]
  fluorescence, percent of control (lower = inhibition): 33.5%
[3]
  GTP binding, percent of control: 78.7%
[4]
  outcome: inactive
[5]
  GTP binding signal, raw median fluorescence (lower = inhibition) (MCF (arbitrary fluorescence units)): 227
[6]
  outcome: inactive

## CC(=O)Oc1cccc(C#CC(=O)c2ccc([N+](=O)[O-])cc2)c1
[1]
  outcome: inactive
[2]
  fluorescence, percent of control (lower = inhibition): 35.4%
[3]
  GTP binding, percent of control: 173%
[4]
  outcome: inactive
[5]
  GTP binding signal, raw median fluorescence (lower = inhibition) (MCF (arbitrary fluorescence units)): 95.5
[6]
  outcome: inactive

## COc1ccccc1Nc1nc(-c2c(C)nc3ncccn23)cs1
[1]
  outcome: inactive
[2]
  fluorescence, percent of control (lower = inhibition): 26.5%
[3]
  GTP binding, percent of control: 57.6%
[4]
  outcome: inactive
[5]
  GTP binding signal, raw median fluorescence (lower = inhibition) (MCF (arbitrary fluorescence units)): 117
[6]
  outcome: inactive

## O=c1c2ccc([N+](=O)[O-])cc2ncn1CCOc1ccccc1
[1]
  outcome: inactive
[2]
  fluorescence, percent of control (lower = inhibition): 48.1%
[3]
  GTP binding, percent of control: 95.3%
[4]
  outcome: inactive
[5]
  GTP binding signal, raw median fluorescence (lower = inhibition) (MCF (arbitrary fluorescence units)): 188
[6]
  outcome: inactive

## COc1ccc(C(=O)O)c(OCc2ccccc2C)c1
[1]
  outcome: inactive
[2]
  fluorescence, percent of control (lower = inhibition): 62.5%
[3]
  GTP binding, percent of control: 208%
[4]
  outcome: inactive
[5]
  GTP binding signal, raw median fluorescence (lower = inhibition) (MCF (arbitrary fluorescence units)): 57.3
[6]
  outcome: inactive

## Cc1cc2nc(/C(C#N)=C/c3ccncc3)[nH]c2cc1C
[1]
  outcome: inactive
[2]
  fluorescence, percent of control (lower = inhibition): 30.6%
[3]
  GTP binding, percent of control: 76.7%
[4]
  outcome: inactive
[5]
  GTP binding signal, raw median fluorescence (lower = inhibition) (MCF (arbitrary fluorescence units)): 245
[6]
  outcome: inactive

## Cc1ccc(NC(=O)CN2C(=O)S/C(=C\c3ccc(-c4cccc(C(=O)O)c4C)o3)C2=O)cc1C
[1]
  outcome: inactive
[2]
  fluorescence, percent of control (lower = inhibition): 107%
[3]
  GTP binding, percent of control: 149%
[4]
  outcome: inactive
[5]
  GTP binding signal, raw median fluorescence (lower = inhibition) (MCF (arbitrary fluorescence units)): 265
[6]
  outcome: inactive

## O=C(COc1ncnc2cc([N+](=O)[O-])ccc12)NC(=O)NC1CCCCC1
[1]
  outcome: inactive
[2]
  fluorescence, percent of control (lower = inhibition): 31.6%
[3]
  GTP binding, percent of control: 70.8%
[4]
  outcome: inactive
[5]
  GTP binding signal, raw median fluorescence (lower = inhibition) (MCF (arbitrary fluorescence units)): 153
[6]
  outcome: inactive

## O=C(O)Cn1c(SCCOc2ccccc2Cl)nc2ccccc21
[1]
  outcome: inactive
[2]
  fluorescence, percent of control (lower = inhibition): 60.2%
[3]
  GTP binding, percent of control: 86.5%
[4]
  outcome: inactive
[5]
  GTP binding signal, raw median fluorescence (lower = inhibition) (MCF (arbitrary fluorescence units)): 30.5
[6]
  outcome: inactive
